Results on 37 compounds are retold here after PubChem BioAssay (Tox21).

Results filed as inconclusive are left out. Where a call stands in place of a potency, no number is given. Active and inactive are the calls of the source. The call rests on the fitted dose curve; in most records, active means well fitted curve in the direction sought with a large enough effect in the repeat runs; inconclusive means weak or mixed curves; inactive means no such curve, though single readings can be large; an effect the other way counts as inactive or inconclusive.
Further: nearly all actives have a fitted effect of over 50% in size.

Sequence of Cytochrome P450 1A2 (Homo sapiens) (P05177 whole entry, looked up): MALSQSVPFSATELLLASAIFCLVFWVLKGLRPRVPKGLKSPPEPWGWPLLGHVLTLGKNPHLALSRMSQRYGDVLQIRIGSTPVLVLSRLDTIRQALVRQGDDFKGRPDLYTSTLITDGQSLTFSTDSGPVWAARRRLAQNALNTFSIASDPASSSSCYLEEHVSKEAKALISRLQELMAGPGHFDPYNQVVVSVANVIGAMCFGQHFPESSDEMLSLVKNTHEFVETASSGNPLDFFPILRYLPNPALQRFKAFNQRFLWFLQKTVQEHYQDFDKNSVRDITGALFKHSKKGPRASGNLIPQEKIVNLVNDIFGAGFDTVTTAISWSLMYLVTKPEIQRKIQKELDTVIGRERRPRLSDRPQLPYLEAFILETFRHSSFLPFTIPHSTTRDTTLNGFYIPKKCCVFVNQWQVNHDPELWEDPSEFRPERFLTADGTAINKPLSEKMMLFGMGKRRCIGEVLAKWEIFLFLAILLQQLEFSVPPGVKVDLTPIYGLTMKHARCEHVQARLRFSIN
Sequence of Voltage-gated inwardly rectifying potassium channel KCNH2 (Homo sapiens) (Q12809 whole entry, looked up): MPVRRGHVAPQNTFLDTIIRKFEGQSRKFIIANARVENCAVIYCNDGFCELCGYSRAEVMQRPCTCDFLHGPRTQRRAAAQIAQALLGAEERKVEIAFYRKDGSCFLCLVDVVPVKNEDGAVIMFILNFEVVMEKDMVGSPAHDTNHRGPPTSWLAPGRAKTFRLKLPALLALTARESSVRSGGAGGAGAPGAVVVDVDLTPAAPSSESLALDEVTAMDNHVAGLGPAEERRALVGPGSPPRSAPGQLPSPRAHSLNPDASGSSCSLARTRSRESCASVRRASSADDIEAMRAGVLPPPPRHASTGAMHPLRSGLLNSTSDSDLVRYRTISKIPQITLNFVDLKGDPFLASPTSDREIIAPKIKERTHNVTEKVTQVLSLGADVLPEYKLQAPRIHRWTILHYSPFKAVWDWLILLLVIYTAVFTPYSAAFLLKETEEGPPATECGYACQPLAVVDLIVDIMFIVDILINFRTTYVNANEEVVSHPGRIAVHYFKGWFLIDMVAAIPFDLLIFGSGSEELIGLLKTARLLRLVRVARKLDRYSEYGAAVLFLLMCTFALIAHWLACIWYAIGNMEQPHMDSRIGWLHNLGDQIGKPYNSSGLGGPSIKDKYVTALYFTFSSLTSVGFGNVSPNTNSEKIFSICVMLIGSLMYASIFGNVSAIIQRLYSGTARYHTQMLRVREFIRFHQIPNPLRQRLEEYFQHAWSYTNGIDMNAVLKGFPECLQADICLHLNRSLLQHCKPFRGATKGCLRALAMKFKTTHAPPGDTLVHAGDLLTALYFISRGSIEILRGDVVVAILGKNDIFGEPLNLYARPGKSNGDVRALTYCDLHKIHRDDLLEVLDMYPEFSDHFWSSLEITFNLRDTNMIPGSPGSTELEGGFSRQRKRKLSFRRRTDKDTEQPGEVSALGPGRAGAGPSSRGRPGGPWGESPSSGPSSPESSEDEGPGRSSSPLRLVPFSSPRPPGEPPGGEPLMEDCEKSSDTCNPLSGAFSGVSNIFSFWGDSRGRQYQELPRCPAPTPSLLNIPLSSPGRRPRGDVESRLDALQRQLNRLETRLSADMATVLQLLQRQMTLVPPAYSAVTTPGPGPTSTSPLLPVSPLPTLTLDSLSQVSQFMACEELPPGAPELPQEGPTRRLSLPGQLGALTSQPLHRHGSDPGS

The first assay deals with Cytochrome P450 1A2 (Homo sapiens) (UniProt P05177). In words: Cytochrome P450 Family 1 Subfamily A Member 2 (CYP1A2) small molecule antagonists: luciferase reporter qHTS assay (AID 1671199). Further: potency means the concentration at half of the fitted maximal effect. The note with it: P450-Glo CYP1A2 enzyme, luciferin luminescence, 1 h; series mostly up to 53 µM. An outline of the steps:
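Inhibition of CYP1A2 conversion of proluciferin to luciferin, detected by luminescence. Reaction run 1 h at room temperature with NADPH regeneration after brief compound preincubation.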
On the technique in general: Reporter assays use an easily measured gene product as a stand-in for the process of interest.
Consider `COc1cc(C(=O)OC(COCCC(C)C)CN2CCOCC2)cc(OC)c1OC` (centres undefined), for which the Potency result was “inactive”.

For `O=C(O)CNC(=O)c1ccc(CO)o1`, the Potency result was “inactive”.

With `O=C(O)CNC(=O)c1ccccc1`, the Potency entry is “inactive”.

Take `Nc1ccn([C@@H]2O[C@H](CO)[C@@H](O)C2(F)F)c(=O)n1`: the Potency entry was “inactive”.

Regarding `CN(C)CCN(C)CCN(C)C`, the Potency entry is “inactive”.

Take `C[C@@H]1CCC[C@H](C)N1`: the Potency result is “inactive”.

Take `Cc1ccc(-c2ncc(Cl)cc2-c2ccc(S(C)(=O)=O)cc2)cn1`: the Potency entry is “inactive”.

Consider `CC(C)[C@H]1CC[C@@H](C)CC1=O`, for which the Potency entry is “inactive”.

`CCCC[N+](C)(CCCC)CCCC`: the Potency result is “inactive”.

With `O=Cc1cccc(Br)c1`, the Potency was 16.3 µM (active).

With `CN1C(C)(C)CC(O)CC1(C)C`, the Potency entry was “inactive”.

On to `c1ccc(CCc2ccccc2)cc1`, for which the Potency entry was “inactive”.

Regarding `CC(C)C1CCC(O)CC1` (centres undefined), the Potency entry was “inactive”.

With `CCCC(C)C(=O)OCC` (centres undefined), the Potency entry was “inactive”.

Take `CCNS(=O)(=O)c1ccc(C)cc1`: the Potency was 41.1 µM (active).

On to `CC(N)C12CC3CC(CC(C3)C1)C2` (centres undefined), for which the Potency entry was “inactive”.

As for `CCCCCCCCCCCCCCC(=O)O`, the Potency was 35.7 µM (active).

Consider `O=S(=O)(O)c1cccc(S(=O)(=O)O)c1`, for which the Potency result is “inactive”.

In the case of `CC(=O)N1C[C@H](O)C[C@H]1C(=O)O`, the Potency entry was “inactive”.

As for `NC(=O)N[C@@H](CCC(=O)O)C(=O)O`, the Potency result is “inactive”.

As to `CCN[C@H]1C[C@H](C)S(=O)(=O)c2sc(S(N)(=O)=O)cc21`, the Potency entry was “inactive”.

For the compound `CC(C)C(=O)OC(=O)C(C)C`, the Potency entry was “inactive”.

As for `CC(C)c1ccc2ncccc2c1`, the Potency is 63.3 µM (active).

As for `CC(=O)c1cnccn1`, the Potency entry was “inactive”.

`CN1CC(=O)N/C1=N/C(=O)Nc1cccc(Cl)c1`: the Potency was 20.4 µM (active).

Regarding `CC(C)CC(C)(N)C#N` (centres undefined), the Potency result was “inactive”.

`CC1(C)OC[C@@H](COC(=O)CCc2ccc(OC[C@@H](O)CNCCNC(=O)N3CCOCC3)cc2)O1`: the Potency result was “inactive”.

For `CC1OC1C1CCC2(C)OC2C1` (centres undefined), the Potency entry is “inactive”.

In the case of `CC1=NS(=O)(=O)c2cc(Cl)ccc2N1`, the Potency was 15.5 µM (active).

In the case of `CNCCO`, the Potency entry was “inactive”.

Take `C[C@H]1C[C@H]2[C@@H]3CCC4=CC(=O)C=C[C@]4(C)[C@H]3C(=O)C[C@]2(C)[C@@]1(O)C(=O)CO`: the Potency is 27.5 µM (active).

On to `COCCOC[C@H](CC1(C(=O)NC2CCC(C(=O)O)CC2)CCCC1)C(=O)Oc1ccc2c(c1)CCC2` (some centres undefined), for which the Potency entry was “inactive”.

In the case of `CC1=CCC(O)(C(C)C)CC1` (centres undefined), the Potency result is “inactive”.

`CO[C@@]1(NC(=O)CSC[C@@H](N)C(=O)O)C(=O)N2C(C(=O)O)=C(CSc3nnnn3C)CS[C@@H]21`: the Potency result is “inactive”.

For the compound `CCC(C)(CCCC(C)C)OC(C)=O` (centres undefined), the Potency entry was “inactive”.

In the case of `CC(=O)Nc1ccc(OCC(O)CNC(C)C)cc1` (centres undefined), the Potency entry was “inactive”.

Regarding `CCCCCCCCCCOc1cc2c(=O)c(C(=O)OCC)c[nH]c2cc1OCC`, the activity change, negative = inhibition is 7.05% [at 10.5 µM] (inactive).

A further assay concerns the target Voltage-gated inwardly rectifying potassium channel KCNH2 (Homo sapiens) (UniProt Q12809). In words: Human Ether-a-go-go-Related Gene (hERG) channel small molecule antagonists: fluorescence cell-based qHTS assay (AID 1671200).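 Further: hERG-expressing U2OS cells given a thallium stimulus after FluxOR II dye loading.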 The note with it: hERG-U2OS cells, FluxOR thallium flux fluorescence; series mostly up to 76.8 µM. An outline of the steps:
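Cell line hERG-U2OS; dye FluxOR II, 1 h RT dark; Tl+ stimulus; ex 480/em 540 nm, read each second for 2 min.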
In general terms: Block of hERG is tested as a sign of cardiac risk.
For `COc1cc(C(=O)OC(COCCC(C)C)CN2CCOCC2)cc(OC)c1OC` (centres undefined), the Potency result was “inactive”.

On to `O=C(O)CNC(=O)c1ccc(CO)o1`, for which the Potency result was “inactive”.

Turning to `O=C(O)CNC(=O)c1ccccc1`, the Potency result is “inactive”.

Consider `Nc1ccn([C@@H]2O[C@H](CO)[C@@H](O)C2(F)F)c(=O)n1`, for which the Potency entry is “inactive”.

For `CN(C)CCN(C)CCN(C)C`, the Potency entry is “inactive”.

For the compound `C[C@@H]1CCC[C@H](C)N1`, the Potency result is “inactive”.

As for `Cc1ccc(-c2ncc(Cl)cc2-c2ccc(S(C)(=O)=O)cc2)cn1`, the Potency entry was “inactive”.

Turning to `CC(C)[C@H]1CC[C@@H](C)CC1=O`, the Potency entry is “inactive”.

Turning to `CCCC[N+](C)(CCCC)CCCC`, the Potency entry is “inactive”.

As for `O=Cc1cccc(Br)c1`, the Potency result is “inactive”.

Turning to `CN1C(C)(C)CC(O)CC1(C)C`, the Potency entry is “inactive”.

Take `c1ccc(CCc2ccccc2)cc1`: the Potency result is “inactive”.

As for `CC(C)C1CCC(O)CC1` (centres undefined), the Potency entry was “inactive”.

For the compound `CCCC(C)C(=O)OCC` (centres undefined), the Potency entry was “inactive”.

Consider `CCNS(=O)(=O)c1ccc(C)cc1`, for which the Potency result was “inactive”.

For the compound `CC(N)C12CC3CC(CC(C3)C1)C2` (centres undefined), the Potency result was “inactive”.

On to `CCCCCCCCCCCCCCC(=O)O`, for which the Potency entry is “inactive”.

`O=S(=O)(O)c1cccc(S(=O)(=O)O)c1`: the Potency entry was “inactive”.

In the case of `CC(=O)N1C[C@H](O)C[C@H]1C(=O)O`, the Potency entry is “inactive”.

As for `NC(=O)N[C@@H](CCC(=O)O)C(=O)O`, the Potency result is “inactive”.

With `CCN[C@H]1C[C@H](C)S(=O)(=O)c2sc(S(N)(=O)=O)cc21`, the Potency result is “inactive”.

`CC(C)C(=O)OC(=O)C(C)C`: the Potency entry was “inactive”.

As for `CC(C)c1ccc2ncccc2c1`, the Potency result was “inactive”.

Take `CC(=O)c1cnccn1`: the Potency result was “inactive”.

As for `CN1CC(=O)N/C1=N/C(=O)Nc1cccc(Cl)c1`, the Potency entry is “inactive”.

As for `CC(C)CC(C)(N)C#N` (centres undefined), the Potency entry is “inactive”.

As for `CC1(C)OC[C@@H](COC(=O)CCc2ccc(OC[C@@H](O)CNCCNC(=O)N3CCOCC3)cc2)O1`, the Potency entry is “inactive”.

Take `CC1OC1C1CCC2(C)OC2C1` (centres undefined): the Potency result was “inactive”.

`CC1=NS(=O)(=O)c2cc(Cl)ccc2N1`: the Potency result is “inactive”.

On to `CNCCO`, for which the Potency entry was “inactive”.

Regarding `C[C@H]1C[C@H]2[C@@H]3CCC4=CC(=O)C=C[C@]4(C)[C@H]3C(=O)C[C@]2(C)[C@@]1(O)C(=O)CO`, the Potency result is “inactive”.

`COCCOC[C@H](CC1(C(=O)NC2CCC(C(=O)O)CC2)CCCC1)C(=O)Oc1ccc2c(c1)CCC2` (some centres undefined): the Potency result was “inactive”.

As to `CC1=CCC(O)(C(C)C)CC1` (centres undefined), the Potency result was “inactive”.

`CO[C@@]1(NC(=O)CSC[C@@H](N)C(=O)O)C(=O)N2C(C(=O)O)=C(CSc3nnnn3C)CS[C@@H]21`: the Potency entry is “inactive”.

On to `CCC(C)(CCCC(C)C)OC(C)=O` (centres undefined), for which the Potency entry was “inactive”.

Regarding `CC(=O)Nc1ccc(OCC(O)CNC(C)C)cc1` (centres undefined), the Potency entry is “inactive”.

In the case of `CCCCCCCCCCOc1cc2c(=O)c(C(=O)OCC)c[nH]c2cc1OCC`, the activity change, negative = inhibition was 1.67% [at 6.97 µM] (inactive).
